According to PubChem BioAssay (NCATS):
Where “and” joins values, the source holds several entries; their conditions need not be identical. Identical values can stand only once. Inconclusive results are not listed. Where a call stands in place of a potency, no number is given. Calls of active or inactive are those of the source. Unless noted, calls come from the whole dose curve; as a rule, active = well fitted curve in the direction sought with a large enough effect; inconclusive = small, poorly fitted or top-dose-only effect, or another doubt; inactive = no such curve, though single readings can be large; an effect the other way counts as inactive or inconclusive.

Legend:
[1] = target: Voltage-gated inwardly rectifying potassium channel KCNH2 (Homo sapiens) (UniProt Q12809); experiment: qHTS Assay for Small Molecule Inhibitors of the Human hERG Channel Activity (AID 588834);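 note: lower thallium flux fluorescence means stronger hERG block; nearly all actives have a fitted effect of over 50% in size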; note: potency is the fitted concentration of half-maximal effect
Summary of the method: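 Thallium-flux (FluxOR) read-out on FDSS: fluorescence read 10 s before and 2 min after stimulation buffer. hERG-BacMam-transduced U2OS cells, compound exposure about 10 min. AC50 by standard Hill equation.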

[2] = target: Luciferin 4-monooxygenase (Photinus pyralis) (UniProt P08659); experiment: Biochemical firefly luciferase enzyme assay for NPC (AID 624030);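 note: purified P. pyralis luciferase at 10 nM with luciferin and ATP substrate; nearly all actives have a fitted effect of over 70% in size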
Summary of the method: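 Counter-screen for direct inhibition of the luciferase enzyme by approved-drug library compounds, run at 10 nM enzyme in 50 mM Tris acetate (final). Luminescence was read within 5 min of enzyme-buffer addition and normalized to PTC124 versus DMSO (0%).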

[3] = S16 Schwann cell PMP22 intronic element firefly luciferase assay (AID 624032); note: nearly all actives have a fitted effect of over 30% in size; note: potency is the fitted concentration of half-maximal effect
Summary of the method: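 Rat S16 Schwann cells stably carrying a PMP22 intronic element-driven Fluc reporter were seeded overnight, then exposed to compounds for 24 h at 37 °C. Luminescence was normalized to PTC124 (positive control) and DMSO (0% activity).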

[4] = S16 Schwann cell PMP22 intronic element beta-lactamase assay (AID 624044; calls by dose curve; note: nearly all actives have a fitted effect of over 15% in size; note: potency is the fitted concentration of half-maximal effect); settings: S16 rat Schwann cells, PMP22 element beta-lactamase FRET, 24 h; ratio activity, negative = inhibition: at 38.3 µM (top of the series)
Summary of the method: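 Beta-lactamase reporter under a PMP22 intronic regulatory element in stable S16 rat Schwann cells; 24 h compound exposure. 460 nm blue signal normalized between DMSO (0%) and potassium clavulanate, with 535 nm FRET tracking viability; curves classed by r2 and response.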

[5] = S16 Schwann cell viability assay (CellTiter-Glo assay) (AID 624031); note: nearly all actives have a fitted effect of over 70% in size; note: potency is the fitted concentration of half-maximal effect
Summary of the method: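 Untransfected S16 rat Schwann cells; compound 24 h, 37 °C/5% CO2; CellTiter-Glo ATP luminescence. % activity vs no-cell wells and DMSO controls (0%); concentration-effect curves classed by r2, response magnitude, activity.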

[6] = target: Glutaminase kidney isoform, mitochondrial (Homo sapiens) (UniProt O94925); experiment: qHTS for Inhibitors of Glutaminase (GLS): LOPAC Validation (AID 624146);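 note: glutamate product detected by oxidase and peroxidase coupled Amplex red fluorescence gain; nearly all actives have a fitted effect of over 60% in size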
Summary of the method: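 hKGA; 45 mM KH2PO4 pH 8.2 + 0.02% Tween-20; cpd via pin tool; 1 mM Gln soln; GluOx/HRP/Amplex Red; RT 30 min; fluor. t0 & final.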

Chain of Glutaminase kidney isoform, mitochondrial (Homo sapiens) (O94925 whole entry, looked up, canonical isoform): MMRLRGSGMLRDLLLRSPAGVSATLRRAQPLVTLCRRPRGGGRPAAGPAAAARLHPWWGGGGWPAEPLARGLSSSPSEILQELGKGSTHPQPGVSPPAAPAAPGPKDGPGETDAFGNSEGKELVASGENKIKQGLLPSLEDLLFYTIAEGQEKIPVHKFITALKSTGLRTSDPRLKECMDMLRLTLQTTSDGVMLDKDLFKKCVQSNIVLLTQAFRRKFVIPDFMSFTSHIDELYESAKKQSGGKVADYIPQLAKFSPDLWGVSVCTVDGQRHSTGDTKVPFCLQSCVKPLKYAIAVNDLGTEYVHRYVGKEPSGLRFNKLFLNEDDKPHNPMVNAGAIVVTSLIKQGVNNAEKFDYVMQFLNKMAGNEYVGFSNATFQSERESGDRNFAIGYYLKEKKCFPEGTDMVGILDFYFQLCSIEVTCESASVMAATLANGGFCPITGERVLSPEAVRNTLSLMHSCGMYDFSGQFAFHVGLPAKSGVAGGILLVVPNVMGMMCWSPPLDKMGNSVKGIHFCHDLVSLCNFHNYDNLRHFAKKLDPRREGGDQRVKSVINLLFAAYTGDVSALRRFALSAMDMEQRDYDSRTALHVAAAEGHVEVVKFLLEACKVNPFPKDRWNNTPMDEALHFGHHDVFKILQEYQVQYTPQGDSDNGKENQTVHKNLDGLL
Chain of Luciferin 4-monooxygenase (Photinus pyralis) (P08659 whole entry, looked up): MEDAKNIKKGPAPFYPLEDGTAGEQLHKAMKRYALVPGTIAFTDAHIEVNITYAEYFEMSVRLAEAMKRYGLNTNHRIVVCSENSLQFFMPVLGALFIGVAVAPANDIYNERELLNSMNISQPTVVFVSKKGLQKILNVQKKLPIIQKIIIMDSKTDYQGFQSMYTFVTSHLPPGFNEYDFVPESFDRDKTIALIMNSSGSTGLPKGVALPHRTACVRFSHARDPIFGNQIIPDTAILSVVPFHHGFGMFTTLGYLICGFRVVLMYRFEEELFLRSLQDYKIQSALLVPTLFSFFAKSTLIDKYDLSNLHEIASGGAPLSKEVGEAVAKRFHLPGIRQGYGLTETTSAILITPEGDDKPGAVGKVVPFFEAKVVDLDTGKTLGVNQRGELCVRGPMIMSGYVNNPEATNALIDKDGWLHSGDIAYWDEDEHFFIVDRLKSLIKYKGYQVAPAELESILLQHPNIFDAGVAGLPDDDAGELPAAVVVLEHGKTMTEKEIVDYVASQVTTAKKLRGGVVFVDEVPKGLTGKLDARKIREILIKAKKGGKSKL
Chain of Voltage-gated inwardly rectifying potassium channel KCNH2 (Homo sapiens) (Q12809 whole entry, looked up): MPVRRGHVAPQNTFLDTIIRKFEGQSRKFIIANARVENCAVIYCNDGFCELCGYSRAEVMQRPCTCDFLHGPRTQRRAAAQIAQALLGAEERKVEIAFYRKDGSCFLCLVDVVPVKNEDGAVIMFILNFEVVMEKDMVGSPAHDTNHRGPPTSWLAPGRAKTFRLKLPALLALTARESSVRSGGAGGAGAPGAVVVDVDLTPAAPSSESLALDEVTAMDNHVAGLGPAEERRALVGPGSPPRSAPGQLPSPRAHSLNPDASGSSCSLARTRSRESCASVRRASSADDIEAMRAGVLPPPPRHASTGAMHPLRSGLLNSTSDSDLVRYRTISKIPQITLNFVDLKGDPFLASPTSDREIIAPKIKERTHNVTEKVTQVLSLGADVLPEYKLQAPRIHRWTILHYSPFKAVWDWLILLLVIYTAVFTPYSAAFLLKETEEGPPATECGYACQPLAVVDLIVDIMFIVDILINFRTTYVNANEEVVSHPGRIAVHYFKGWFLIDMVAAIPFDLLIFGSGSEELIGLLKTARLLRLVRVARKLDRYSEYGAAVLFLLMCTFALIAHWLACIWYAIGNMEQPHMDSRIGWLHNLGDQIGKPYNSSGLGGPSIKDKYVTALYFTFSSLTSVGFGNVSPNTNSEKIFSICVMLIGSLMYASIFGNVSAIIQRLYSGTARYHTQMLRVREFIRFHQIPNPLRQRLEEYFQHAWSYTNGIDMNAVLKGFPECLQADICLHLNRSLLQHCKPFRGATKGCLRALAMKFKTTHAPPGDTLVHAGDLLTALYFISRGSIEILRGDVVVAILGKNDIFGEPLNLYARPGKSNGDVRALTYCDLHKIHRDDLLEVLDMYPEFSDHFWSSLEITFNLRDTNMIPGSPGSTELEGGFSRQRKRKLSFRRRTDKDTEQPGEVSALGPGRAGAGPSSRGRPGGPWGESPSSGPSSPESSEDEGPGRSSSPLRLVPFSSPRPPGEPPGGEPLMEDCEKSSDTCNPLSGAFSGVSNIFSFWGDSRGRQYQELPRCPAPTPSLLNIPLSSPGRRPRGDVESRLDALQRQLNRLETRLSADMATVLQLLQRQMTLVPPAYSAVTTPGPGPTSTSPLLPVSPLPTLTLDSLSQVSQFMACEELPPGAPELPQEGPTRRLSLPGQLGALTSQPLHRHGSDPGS

Structure (SMILES) | Potency [1] | Potency [2] | Potency [3] | Potency [4] | Potency [5] | Potency [6]
Oc1c(I)cc(I)c2cccnc12 | inactive | inactive | 8.09 µM (active) | – | – | –
C[C@@H](CN(C)C)CN1c2ccccc2Sc2ccccc21 | 6.31 µM (active) | inactive | inactive | inactive | – | –
CCOC(=O)OC(C)OC1=C(C(=O)Nc2ccccn2)N(C)S(=O)(=O)c2ccccc21 (stereo unspecified) | inactive | inactive | – | 8.91 µM (active) | inactive | –
CCOc1ccc2nc3cc(N)ccc3c(N)c2c1 | inactive | inactive | – | inactive | 12.8 µM (active) | –
C#C[C@]1(O)CC[C@H]2[C@@H]3CCc4cc(OC5CCCC5)ccc4[C@H]3CC[C@@]21C | inactive | inactive | – | inactive | 32.2 µM (active) | –
c1ccc(OCc2ccc(CCCN3CCOCC3)cc2)cc1 | 12.6 µM (active) | inactive | inactive | inactive | – | –
O=C(CCN1CCC(c2ccccc2)C1)c1ccc2c(c1)OCCO2 (stereo unspecified) | 15.8 µM (active) | inactive | 25.6 µM (active) | inactive | 28.7 µM (active) | –
CC[N+](CC)(CCNC(=O)C(=O)NCC[N+](CC)(CC)Cc1ccccc1Cl)Cc1ccccc1Cl | inactive | inactive | inactive | inactive | inactive | –
NC(=O)C(=O)N/N=C/c1ccc([N+](=O)[O-])o1 | inactive | inactive | 32.2 µM (active) | inactive | – | –
CCCCCCCCCCCCCCCCOP(=O)([O-])OCC[N+](C)(C)C | inactive | inactive | inactive | inactive | inactive | –
CC(=O)N/N=C/c1ccc([N+](=O)[O-])o1 | inactive | inactive | – | inactive | – | –
CCN(CC)CCOC(=O)C(c1ccccc1)C1CCCCC1 (stereo unspecified) | 12.6 µM (active) | inactive | – | inactive | inactive | –
CN(C)CCCOc1nn(Cc2ccccc2)c2ccccc12 | 5.01 µM (active) | inactive | inactive | inactive | inactive | –
CN1C2CCC1CC(OC(=O)c1c[nH]c3ccccc13)C2 (stereo unspecified) | 11.2 µM (active) and 5.62 µM (active) | inactive | inactive | inactive | inactive | inactive
CCCCCC=CCC=CCCCCCCCC(=O)OCC | inactive | inactive | – | inactive | inactive | –
O=c1c(-c2ccccc2)c1-c1ccccc1 | inactive | inactive | 3.22 µM (active) | – | inactive | –
Nc1cc(Cl)c(NC2=NCCN2)c(Cl)c1 | 0.708 µM (active) | inactive | inactive | inactive | inactive | inactive
CN=C(NC#N)NCCSCc1csc(N=C(N)N)n1 | inactive | inactive | inactive | inactive | inactive | –
CC(=O)Oc1ccc(C(=C2CCCCC2)c2ccc(OC(C)=O)cc2)cc1 | inactive | inactive | inactive | inactive | inactive | –
O=C(Nc1ccc(Oc2ccc(Cl)cc2)c(Cl)c1)c1cc(I)cc(I)c1O | inactive | – | – | – | inactive | –
CCN1CCCC1=O | inactive | – | inactive | – | inactive | –
CCCCc1nc(Cl)c(CO)n1Cc1ccc(-c2ccccc2-c2nn[nH]n2)cc1 | inactive | – | inactive | – | inactive | –
COc1ccc(/C=C/C(=O)c2ccc(OC)cc2OC)cc1 | inactive | – | inactive | inactive | inactive | –
O=C(O)c1cc2cc(Cc3cccnc3)ccc2o1 | inactive | – | inactive | inactive | inactive | inactive
